The first experiment has as its target PPP1R13B. Nature of the experiment: pooled miR-30 sensor sort-seq; sequence = guide strand. As to conditions: shRNA.
TTACATTTCTCTGAGTTCGTTG registered a sensor-assay potency score (higher = more potent) of -0.0932.

Regarding TACACTGCTTTAACTGACTTAT, the sensor-assay potency score (higher = more potent) is -0.93.

TTCTACAACATCTCGACAGGTT yielded a sensor-assay potency score (higher = more potent) of 0.568.

Sequence TTCAGAAATAGACTGCTGCTGA displayed a sensor-assay potency score (higher = more potent) of 0.172.

TAAGAGTTCCTTCTGCTGCTGA returned a sensor-assay potency score (higher = more potent) of 0.621.

For TTAACTGACTTATTTAAGGCGC, the sensor-assay potency score (higher = more potent) stood at 0.229.

Turning to TTCCTTGGCAACCAACATCTGC, the sensor-assay potency score (higher = more potent) is -1.09.

Another experiment concerns the target PPP1R15A. The description is as above. The settings on record: shRNA.
Sequence TTTACTGCTTCCACCAGCCAGG came in with a sensor-assay potency score (higher = more potent) of -0.645.

Sequence TAGGGGAGTCTCAGGGTCCGGA came in with a sensor-assay potency score (higher = more potent) of -1.44.

In turn, AAGAGAACTTGTTAACTCCCTC displayed a sensor-assay potency score (higher = more potent) of 0.225.

The sequence TAGAGGTTCTGTGAGCTTCTTT came in with a sensor-assay potency score (higher = more potent) of 0.0683.

The sequence TTCAGGAAGGGAACTGCTGGTT had a sensor-assay potency score (higher = more potent) of -0.684.

Consider TCCTTTTACTGCTTCCACCAGC, for which the sensor-assay potency score (higher = more potent) is -1.39.

TTTTACTGCTTCCACCAGCCAG: the sensor-assay potency score (higher = more potent) was -1.03.

With TTCTGTGAGCTTCTTTCTTTAC, the sensor-assay potency score (higher = more potent) was -1.62.

In turn, ATGGACAGTGACCTTCTCGGAG registered a sensor-assay potency score (higher = more potent) of -1.22.

TTCTGTTCTTTTATCCTCCGTG: the sensor-assay potency score (higher = more potent) is -0.152.

In turn, TGGACAGTGACCTTCTCGGAGA registered a sensor-assay potency score (higher = more potent) of -1.41.

For the sequence TTGCCAGAGGAGTCCTAGCTTC, the sensor-assay potency score (higher = more potent) was -1.05.

In a further experiment the target is PPP1R3A. The experiment is described as above. The settings on record: shRNA.
On to TATAGGTACAAATTCATTCTGA, for which the sensor-assay potency score (higher = more potent) worked out at 0.416.

For TGGATTAGCATTATCATCCAGG, the sensor-assay potency score (higher = more potent) is -0.615.

Turning to TTATCATCAACTCTAATTCTTT, the sensor-assay potency score (higher = more potent) is -0.712.

Take TATAGGTATTTAATGATCCAAA: the sensor-assay potency score (higher = more potent) was -1.48.

Turning to TAAAATGTCATAATGTGTCTGC, the sensor-assay potency score (higher = more potent) came out at 0.498.

TTGAACAATGAATAGTCCCATT came in with a sensor-assay potency score (higher = more potent) of -1.02.

Regarding TTGTTTTTCATTAACACCTAAA, the sensor-assay potency score (higher = more potent) was -0.918.

TTACATATACTAACTTCTCAAA had a sensor-assay potency score (higher = more potent) of -1.14.

In turn, TTGATGAACAAACTTGACCAGT showed a sensor-assay potency score (higher = more potent) of -0.427.

The sequence TTGGTGAATGAGACACATCTGC yielded a sensor-assay potency score (higher = more potent) of -0.3.

TTTGTTTTTCATTAACACCTAA gave a sensor-assay potency score (higher = more potent) of -0.646.

TTGAATTACAAATATTTTCTGA gave a sensor-assay potency score (higher = more potent) of -0.0203.

A further experiment concerns the target PPP2R2B. The experiment is described as above. As to conditions: shRNA.
For the sequence TTTTACTCTCCTGCTCTCGTTG, the sensor-assay potency score (higher = more potent) was -0.655.

As for TTCATAGAGGGAACACAGCTTG, the sensor-assay potency score (higher = more potent) was -0.115.

The sequence TAAACTCTTCAGGTAATCGAAC displayed a sensor-assay potency score (higher = more potent) of -0.877.

Regarding TTCTATTCCAATCATTTCCTGT, the sensor-assay potency score (higher = more potent) is -0.465.

In turn, TTGACGGTCAAGTAGTCCCTGG returned a sensor-assay potency score (higher = more potent) of -0.065.

On to TTAAATACTACAGACAACCTCA, for which the sensor-assay potency score (higher = more potent) turned out to be 0.289.

TATTTCTAAACTCTTCAGGTAA returned a sensor-assay potency score (higher = more potent) of -0.582.

On to TTCTTCTATTTCTAAACTCTTC, for which the sensor-assay potency score (higher = more potent) is -0.752.

In turn, TTGACTAGTATTCAGTATGTGA displayed a sensor-assay potency score (higher = more potent) of -0.666.

The values above are taken from the OligoGym collection.
Also: reference of the scale not given here.
